In test [1] the test system is CRL-7250. The test can be described thus: Cytotoxic Profiling of Annotated Libraries Using Quantitative High-Throughput Screening (AID 1296008). Also: nearly all actives have a fitted effect of over 60% in size. Also: potency is read from the fitted curve at half-maximal effect. As to max response: % is scaled to controls: 0 for no effect and ±100 for the full control effect. Particulars: Five cell lines viability, CellTiter-Glo ATP luminescence, 48-72 h; max response: stronger effect = lower value. In a few lines:
(§1)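 Cells exposed to compounds for 48 or 72 hr at 37 degrees Celsius. Viability read as ATP-coupled luminescence with CellTiter-Glo after 10 min at room temperature.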
On the technique in general: Cellular ATP, detected with luciferase, serves as a proxy for viable cell number.

For test [2], the system named is HEK293. Described as above. Particulars: Five cell lines viability, CellTiter-Glo ATP luminescence, 48-72 h; max response: stronger effect = lower value. In outline:
as §1

Test [3] relates to HaCat. The description is as above. Particulars: Five cell lines viability, CellTiter-Glo ATP luminescence, 48-72 h; max response: stronger effect = lower value. In a few lines:
as §1

In test [4] the test system is KB-3-1. The description is as above. The note with it: Five cell lines viability, CellTiter-Glo ATP luminescence, 48-72 h; max response: stronger effect = lower value. In outline: as §1
In test [5] the test system is NIH3T3. Described as above. The note with it: Five cell lines viability, CellTiter-Glo ATP luminescence, 48-72 h; max response: stronger effect = lower value. In outline: as §1
Test [6] deals with NIH3T3. The test can be described thus: qHTS assay to identify novel small-molecules to repurpose for Merkel cell carcinoma treatment (AID 1296009). Also: nearly all actives have a fitted effect of over 60% in size. Particulars: MCC and control cell lines, CellTiter-Glo viability, 72 h; at 44.8 µM (top of the series) unless noted. In outline:
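Cells were treated for 72 hr at 37 degree celsius with compounds in 8- or 11-point dose response. Viability was read by CellTiter-Glo luminescence, normalized to no-cell (cytotoxicity) and DMSO controls.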
For orientation: Quantitative high-throughput screening tests each substance at several concentrations.

Test [7] relates to C33A. The test can be described thus: Primary qHTS to identify gynecologic anti-cancer compounds using libraries of approved drugs and bioactive compounds (AID 1345084). Also: % is scaled to controls: 0 for no effect and ±100 for the full control effect; nearly all actives have a fitted effect of over 55% in size. Particulars: Gynecologic cancer cell panel viability, ATPlite luminescence, 48 h; series mostly up to 57.5 µM. In a few lines:
(§2)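 48 h compound exposure at 37 C, 5% CO2; five-point qHTS. ATPlite luminescence readout of cell ATP.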

The test system of test [8] is CAOV3. The description is as above. Particulars: Gynecologic cancer cell panel viability, ATPlite luminescence, 48 h; series mostly up to 57.5 µM. In outline: as §2
Test [9] has as its system CASKI. The description is as above. The note with it: Gynecologic cancer cell panel viability, ATPlite luminescence, 48 h; series mostly up to 57.5 µM. In outline:
as §2

For test [10], the system named is Es-2. Described as above. Particulars: Gynecologic cancer cell panel viability, ATPlite luminescence, 48 h; series mostly up to 57.5 µM. In a few lines: as §2
Test [11] has as its system HeLa. The test is described as above. The note with it: Gynecologic cancer cell panel viability, ATPlite luminescence, 48 h; series mostly up to 57.5 µM. In outline:
as §2

In test [12] the test system is Hek293T. Described as above. The note with it: Gynecologic cancer cell panel viability, ATPlite luminescence, 48 h, control line for the selectivity index; series mostly up to 57.5 µM. In a few lines:
as §2

The subject of test [13] is JEG-3. Described as above. The note with it: Gynecologic cancer cell panel viability, ATPlite luminescence, 48 h; series mostly up to 57.5 µM. In a few lines:
as §2

Test [14] concerns OV90. The test is described as above. Particulars: Gynecologic cancer cell panel viability, ATPlite luminescence, 48 h; series mostly up to 57.5 µM. In outline: as §2
Test [15] has as its system TAB109. The test can be described thus: qHTS profiling for inhibitors of Plasmodium falciparum proliferation (AID 504749).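 Also: 0% = DMSO vehicle and full inhibition = artemisinin control; nearly all actives have a fitted effect of over 60% in size.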 The note with it: P. falciparum in erythrocytes, SYBR Green DNA, 72 h; series mostly up to 28.7 µM. In outline: (§3)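 P. falciparum-infected erythrocytes (0.3% parasitemia, 2.5% hematocrit) incubated with compound 72 h at 37 C, 5% CO2. Parasite DNA detected by SYBR Green after lysis, overnight at room temperature; normalised to 0.29 uM artemisinin and DMSO.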

Test [16] deals with TAB113. The description is as above. Particulars: P. falciparum in erythrocytes, SYBR Green DNA, 72 h; series mostly up to 28.7 µM. In outline: as §3
Test [17] deals with TAB165. Described as above. The note with it: P. falciparum in erythrocytes, SYBR Green DNA, 72 h; series mostly up to 28.7 µM. In outline:
as §3

The test system of test [18] is W2. The test is described as above. Particulars: P. falciparum in erythrocytes, SYBR Green DNA, 72 h; series mostly up to 28.7 µM. In outline: as §3

The record followed here is PubChem BioAssay (NCATS).

Records with an inconclusive call do not appear. Unmarked numbers belong to inactive results. Calls of active or inactive are those of the source. Calls follow the shape of the dose curve; as a rule, active = well fitted curve in the direction sought with a large enough effect; inconclusive = small, poorly fitted or top-dose-only effect, or another doubt; inactive = no such curve, though single readings can be large; an effect the other way counts as inactive or inconclusive.

`CC1=C2C(=O)C=C(CO)C2[C@H]2OC(=O)[C@H](C)[C@@H]2[C@@H](OC(=O)Cc2ccc(O)cc2)C1` (stereo not given in full): the outcome in [1], in [4], in test [5] and in test [9] was inactive. Further, the max response was -2.2% in test [2] and 3.29% in test [3]. In addition, the outcome in test [6] was “inactive [at 17.4 µM]”. Besides, the Potency entry in test [7], in [8], in test [10], in test [11], in [12] and in [13] was “inactive” each time. For the same molecule, in [14], the Potency result was “inactive”.

On to `FC(F)(F)Oc1ccc(-c2ccc3nnc(C(F)(F)F)n3c2)cc1`, for which the max response is -1.14% in [1], -7.41% in [2] and -4.75% in test [3]. Besides, the molecule was classed as inactive in test [4], in test [5], in test [6] and in test [9]. Besides, the Potency entry in test [7], in test [8], in [10], in [12], in [13] and in test [14] was “inactive” each time.

Regarding `O=C(Nc1cc(-c2ccccc2)nn1-c1ccccc1F)c1ccc([N+](=O)[O-])cc1`, the max response in test [1] was -9.65%; in [3], 2.32%; in test [4], -2.53%. Further, in [2], the Potency is 23.1 µM (active). In addition, the call in [5], in [6] and in test [9] was inactive. In addition, the Potency result in [7], in test [8], in test [10], in test [11], in [12] and in test [13] was “inactive” in each case. Further, the Potency entry in [14] is “inactive”.

Turning to `C=C1C2CCC3CC2(CC(O)C2(O)C1CC(OC1OC(CO)C(O)C(O)C1O)C2(C)C)CC3(C)O` (stereo not given), the max response in test [1] is -0.056%; in test [2] it was 4.37%; in [3] it was -5.66%; in test [4], -0.357%. Further, the molecule was classed as inactive in [5] and in [9]. In addition, the outcome in test [6] was “inactive [at 17.4 µM]”. Moreover, the Potency result in test [7], in test [10], in [11], in test [12], in [13] and in test [14] was “inactive” each time.

For `C/C=C/C1OC2=C(C(=O)OC2(C)O)C(O)C1O` (stereo not given), the max response is -6.2% in test [1], -1.4% in test [2], 2.04% in test [3] and -1.78% in [4]. In addition, the outcome in [5], in test [6] and in test [9] was inactive. The Potency entry in [7], in test [10], in test [11], in test [12], in test [13] and in test [14] was “inactive” in each case.

Regarding `O=C(OC[C@H]1O[C@@H](Oc2ccccc2COC(=O)C2(O)C=CCCC2O)[C@H](O)[C@@H](O)[C@@H]1O)c1ccccc1` (stereo not given in full), the outcome in test [1], in test [5] and in test [9] was inactive. The max response in [2] is -3.05%; in test [3], 3.77%; in test [4] it was 1.49%. For the same molecule, the outcome in test [6] is “inactive [at 17.4 µM]”. In addition, the Potency result in [7], in test [10], in test [11], in test [12], in test [13] and in test [14] was “inactive” in each case.

Consider `COc1cn(-c2ccc(-n3cccn3)cc2F)nc(-c2ccnn2-c2ccccc2)c1=O`, for which the max response was 1.34% in [1], -9.47% in test [2], -2.34% in [3] and 7.34% in [4]. In addition, the molecule was called inactive in test [5] and in test [9]. The Potency result in test [7], in [8], in [10], in test [11], in test [12] and in test [13] was “inactive” in each case. Moreover, the Potency entry in test [14] was “inactive”.

For `O=C(O)CCc1cc2ccoc2cc1O[C@@H]1O[C@H](CO)[C@@H](O)[C@H](O)[C@H]1O`, the call in test [1], in [4], in test [5] and in test [6] was inactive. Also, the max response in test [2] was 1.52%; in [3], 0.684%. Also, the Potency entry in test [7], in test [8], in test [10], in [11], in test [12] and in test [13] was “inactive” in each case. Moreover, the Potency entry in test [14] was “inactive”.

For `C/C(=C\C(=O)C(C)C1CCC2C3=C(CCC21C)C1(C)CCC(=O)C(C)(C)C1(O)CC3)C(C)(C)O` (stereo not given), the max response in [1] was 3.05%; in test [2], -15.6%; in test [3] it was 1.49%; in test [4], -3.74%. Further, the result in test [5] and in [9] was inactive. In addition, in [6], the outcome was “inactive [at 17.4 µM]”. The Potency result in test [7], in [10], in test [11], in [12], in test [13] and in test [14] was “inactive” each time.

As for `Cc1ncc(Cl)cc1NCc1ccc(C(=O)NC(CC2CCCC2)C(=O)NC2CC2)s1` (stereo not given), the call in test [1], in test [5], in test [6] and in test [9] was inactive. In addition, the values for the max response in [2], in test [3] and in test [4] were -15.8%, -11.9% and -1.73%, respectively. The Potency result in test [7], in test [10], in [11], in [12], in [13] and in test [14] was “inactive” in each case.

Turning to `CCOC(=O)C(CCc1ccccc1)NC(C)C(=O)N1Cc2ccccc2CC1C(=O)O` (stereo not given), the molecule was called inactive in test [15], in test [16], in test [17], in test [18], in [5] and in test [9]. The max response was -6.01% in test [1], -4.89% in test [2], -10.9% in test [3] and -4.78% in test [4]. The Potency result in [7], in test [8], in [10], in [11], in test [12] and in test [13] was “inactive” each time. The Potency entry in test [14] is “inactive”.

In the case of `C[C@H]1[C@H](C)CC[C@]2(C(=O)O)CC[C@]3(C)C(=CCC4[C@@]5(C)C[C@@H](O)[C@H](O)C(C)(C)C5CC[C@]43C)[C@H]12` (stereo not given in full), the call in [1], in [5] and in [9] was inactive. In addition, the max response in [2] is 3.03%; in test [3] it was -6.87%; in test [4] it was -2.55%. Also, the Potency result in test [7], in test [8], in [10], in test [11], in test [12] and in [13] was “inactive” in each case. In test [14], the Potency result was “inactive”.

In the case of `CC(=O)OC1C(C)C2C(OC3OC(CO)C(O)C(O)C3O)OC=C(C(=O)O)C2C1OC(=O)c1ccccc1` (stereo not given), the molecule was classed as inactive in test [1], in test [4], in test [5] and in [9]. Besides, the max response in [2] was 1.6%; in test [3] it was -7.28%. Besides, the outcome in test [6] was “inactive [at 17.4 µM]”. For the same molecule, the Potency result in test [7], in test [10], in test [11], in test [12], in test [13] and in test [14] was “inactive” throughout.
